From PubChem BioAssay AID1961 (Sanford-Burnham Center for Chemical Genomics, 2009)
In all, about 290,000 compounds went through this assay and about 140 (0.048%) were called active.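 How the source made its calls: active means activation above 40% with more than 50 cells counted in the well; inconclusive means wells holding fewer than 50 cells, flagged as toxic or sparse; inactive means the rest.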 The entries come from a sample that favours actives as a whole.

Key:
[1] = selective activators of receptor GPR55 – imaging, U2OS cells, beta-arrestin-GFP redistribution, primary screen (AID 1961); details: measured here: cytotoxicity, cells analyzed, at 10 µM;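 further: U2OS osteosarcoma cells stably expressing GPR55 and beta-arrestin-GFP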;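 on activation: plate controls were DMSO negative control for no effect and LPI positive control for full effect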
[2] = molecular target: G-protein coupled receptor 55 (Homo sapiens) (UniProt Q9Y2T6); experiment: as above; details: at 10 µM, stronger effect = higher value
Chain of G-protein coupled receptor 55 (Homo sapiens) (Q9Y2T6 whole entry, looked up): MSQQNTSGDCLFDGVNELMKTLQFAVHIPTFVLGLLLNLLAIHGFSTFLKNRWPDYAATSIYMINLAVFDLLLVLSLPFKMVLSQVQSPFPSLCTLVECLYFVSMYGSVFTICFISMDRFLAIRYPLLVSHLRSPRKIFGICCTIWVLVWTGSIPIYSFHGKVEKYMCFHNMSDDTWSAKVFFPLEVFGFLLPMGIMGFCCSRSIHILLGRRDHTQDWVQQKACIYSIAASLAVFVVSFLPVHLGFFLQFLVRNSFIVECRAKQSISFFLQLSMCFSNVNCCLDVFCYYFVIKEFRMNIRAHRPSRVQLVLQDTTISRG

Compound: COc1ccc(Nc2ncc3c(n2)CC(c2ccccc2)CC3=O)cc1 (stereo not drawn)
- cell count [1]: 306 cells
- activation [2]: -0.1% (inactive)

Compound: CSc1cccc(N/C(=N/S(=O)(=O)c2ccccc2)NN)c1
- cell count [1]: 310 cells
- activation [2]: 0.6% (inactive)

Compound: Cc1c(Cl)c(=O)oc2cc(OCC(=O)NCc3cccs3)ccc12
- cell count [1]: 357 cells
- activation [2]: 0% (inactive)

Compound: CC(C)(C)NC(=O)CSc1nncn1NCc1c(Cl)cccc1Cl
- cell count [1]: 294 cells
- activation [2]: -0.2% (inactive)

Compound: Cc1ccc2oc(=O)cc(CN3CCN(Cc4ccccc4)CC3)c2c1
- cell count [1]: 335 cells
- activation [2]: 0% (inactive)

Compound: Cc1ccc(C(=O)N2CCN(c3ccccn3)CC2)cc1Cl
- cell count [1]: 384 cells
- activation [2]: -0.2% (inactive)

Compound: C=CCSc1nnc2n(CCc3ccccc3)c(=O)c3c4c(sc3n12)COC(C)(C)C4
- cell count [1]: 369 cells
- activation [2]: -0.1% (inactive)

Compound: O=C(CNC(=O)c1ccc(N2C(=O)c3ccccc3C2=O)cc1)OCC(=O)c1cccc2ccccc12
- cell count [1]: 341 cells
- activation [2]: 0% (inactive)

Compound: COc1ccc(N2CCN(C(=O)c3cc(=O)c4ccc(C)cc4o3)CC2)cc1
- cell count [1]: 331 cells
- activation [2]: -0.2% (inactive)

Compound: COc1ccc(NC(=O)NC2CCCCCCC2)c(OC)c1
- cell count [1]: 240 cells
- activation [2]: -0.1% (inactive)

Compound: O=C(CSc1nnc(CNc2ccc(F)cc2)n1CC1CCCO1)N1CCOCC1 (stereo not drawn)
- cell count [1]: 336 cells
- activation [2]: 0.2% (inactive)

Compound: CCOc1ccc2nc(SCC(=O)N3CCCCCC3)c(C#N)cc2c1
- cell count [1]: 334 cells
- activation [2]: -0.1% (inactive)

Compound: CCC(=O)Nc1ccc(OC)cc1OC
- cell count [1]: 375 cells
- activation [2]: -0.2% (inactive)

Compound: Cc1cc(C(F)(F)F)nc(SCCN2CCCCC2)c1C#N
- cell count [1]: 404 cells
- activation [2]: -0.2% (inactive)

Compound: Nc1cc(-c2ccccc2)n2c(n1)nc1ccccc12
- cell count [1]: 331 cells
- activation [2]: 0.3% (inactive)

Compound: CCOc1ccc(S(=O)(=O)Nc2ccc(C(=O)N3CCCC3)cc2)cc1C(N)=O
- cell count [1]: 319 cells
- activation [2]: 0% (inactive)

Compound: CCCN1CCC(=O)N([C@H](CSc2ccc(C)cc2)CC(C)C)CC1
- cell count [1]: 328 cells
- activation [2]: 5.1% (inactive)

Compound: CC(C)(C)C1=CC(=Nc2ccccc2N)C=C(C(C)(C)C)C1=O
- cell count [1]: 328 cells
- activation [2]: -0.1% (inactive)

Compound: Cc1ccc(C(=O)NC(=S)/C=C2\N(C)c3ccccc3C2(C)C)cc1
- cell count [1]: 272 cells
- activation [2]: 0.2% (inactive)

Compound: CC(C)OCCCNC(=O)Cc1ccc(F)cc1
- cell count [1]: 376 cells
- activation [2]: -0.2% (inactive)

Compound: c1ccc(-c2noc(CN3CCOCC3)n2)cc1
- cell count [1]: 407 cells
- activation [2]: 0.2% (inactive)

Compound: O=[N+]([O-])c1ccc(/C=C/C2=NN(c3ccccc3)C(c3ccco3)C2)cc1 (stereo not drawn)
- cell count [1]: 311 cells
- activation [2]: 120% (active)

Compound: CC1=NNC(=O)/C1=C\c1cn(-c2ccccc2)nc1-c1ccccc1
- cell count [1]: 396 cells
- activation [2]: 68.5% (active)

Compound: CC(=O)Nc1nc(SCC(=O)Nc2nnc(C)s2)[nH]c(=O)c1NC(=O)c1cccs1
- cell count [1]: 243 cells
- activation [2]: 0.7% (inactive)

Compound: O=C(N/N=C\c1cccnc1)c1ccc(Cl)cc1Cl
- cell count [1]: 331 cells
- activation [2]: 0.3% (inactive)

Compound: CCOCCCNc1nc2c(C)cccn2c(=O)c1/C=C1\SC(=S)N(C(C)CC)C1=O (stereo not drawn)
- cell count [1]: 390 cells
- activation [2]: 69.7% (active)

Compound: CC1=NNC(=O)/C1=C\c1cn(-c2ccccc2)nc1-c1ccc(F)cc1
- cell count [1]: 406 cells
- activation [2]: 2.4% (inactive)

Compound: Cc1ccc(C)c(CN2C(=O)c3ccccc3S(=O)(=O)c3ccc(C(=O)N4CCN(C)CC4)cc32)c1
- cell count [1]: 338 cells
- activation [2]: -0.2% (inactive)

Compound: Cc1nc(Cl)sc1C(=O)Nc1cc(F)cc(F)c1
- cell count [1]: 356 cells
- activation [2]: -0.2% (inactive)

Compound: O=C(C1=C[C@H](c2ccc(C(F)(F)F)cc2)C[C@H](OCc2ccc(CO)cc2)O1)N1CCOCC1
- cell count [1]: 338 cells
- activation [2]: 0.1% (inactive)

Compound: COc1cc(/C=C/C(=O)Oc2coc(CSc3ncccn3)cc2=O)cc(OC)c1OC
- cell count [1]: 281 cells
- activation [2]: -0.2% (inactive)

Compound: CCCc1nnc2n1N=C(c1ccc(C)cc1)CS2
- cell count [1]: 336 cells
- activation [2]: -0.1% (inactive)

Compound: Cc1ccc(C(=O)N2CCN(c3ccccn3)CC2)cc1C
- cell count [1]: 396 cells
- activation [2]: -0.1% (inactive)

Compound: COc1ccc(C(=O)NCC(=O)N/N=C/c2cccnc2)cc1OC
- cell count [1]: 322 cells
- activation [2]: -0.2% (inactive)

Compound: O=C(Nc1ccc2c(c1)C(=O)OC2)c1ccc(F)cc1F
- cell count [1]: 353 cells
- activation [2]: -0.2% (inactive)

Compound: O=C(N/N=C/c1ccccc1F)c1cccc(NC(=O)c2ccccc2Cl)c1
- cell count [1]: 329 cells
- activation [2]: -0.2% (inactive)

Compound: CCCCCCCCCCOC(=O)Cn1c(COc2ccccc2OC)[n+](C)c2ccccc21
- cell count [1]: 361 cells
- activation [2]: 32.1% (inactive)

Compound: CCOc1ccc(C=NCC(O)c2ccccc2)cc1 (stereo not drawn)
- cell count [1]: 365 cells
- activation [2]: -0.1% (inactive)

Compound: CNc1nc(-c2ccc(Cl)cc2)cs1
- cell count [1]: 302 cells
- activation [2]: -1% (inactive)

Compound: COc1ccc(Nc2nc(Cl)c(C=O)s2)cc1
- cell count [1]: 273 cells
- activation [2]: 0.2% (inactive)

Compound: COc1cccc(-c2nnc3n2N=C(c2cc(OC)ccc2OC)CS3)c1
- cell count [1]: 449 cells
- activation [2]: -0.1% (inactive)

Compound: COc1ccccc1Cc1noc(COc2cccc(C)c2C)n1
- cell count [1]: 384 cells
- activation [2]: -0.1% (inactive)

Compound: Cc1cc(=O)[nH]c(SCC(=O)N2CCCCCC2)n1
- cell count [1]: 340 cells
- activation [2]: 0% (inactive)

Compound: CC1=NNC(=O)/C1=C\c1cn(-c2ccccc2)nc1-c1ccc(Cl)cc1
- cell count [1]: 376 cells
- activation [2]: 30.2% (inactive)

Compound: COc1cc2c3nnc(-c4ccc(F)cc4)c-3cn(Cc3ccc(F)cc3)c2cc1OC
- cell count [1]: 348 cells
- activation [2]: 16.9% (inactive)

Compound: COC(=O)c1cc(OC)c(OC)cc1NC(=O)CC1CCCCC1
- cell count [1]: 320 cells
- activation [2]: -0.2% (inactive)

Compound: O=C(Cc1ccccc1)Nc1ccc(NC(=O)c2ccco2)cc1
- cell count [1]: 367 cells
- activation [2]: 0.2% (inactive)

Compound: Cn1c(=O)c(C(=O)COC(=O)c2cc(-c3ccco3)nc3ccccc23)c(N)n(Cc2ccccc2)c1=O
- cell count [1]: 365 cells
- activation [2]: 8.3% (inactive)

Compound: CCOC(=O)c1c(CN2CCN(CCO)CC2)n(-c2ccccc2)c2cc(Br)c(O)cc12
- cell count [1]: 355 cells
- activation [2]: 0.3% (inactive)

Compound: CCOC(=O)CS(=O)(=O)c1nc(-c2ccccc2)cc(C(F)(F)F)n1
- cell count [1]: 302 cells
- activation [2]: 49.8% (active)

Compound: Cc1nn2c(C(F)(F)F)c3c(nc2c1-c1ccccc1)CCC3
- cell count [1]: 390 cells
- activation [2]: 0.4% (inactive)

Compound: COc1ccc(C2CC(c3ccc(F)cc3)=NN2c2ccccc2)cc1OC (stereo not drawn)
- cell count [1]: 391 cells
- activation [2]: -0.1% (inactive)

Compound: COc1cc(/C=C(\NC(=O)c2ccccc2)C(=O)NCC(=O)O)c([N+](=O)[O-])cc1OC
- cell count [1]: 349 cells
- activation [2]: -0.1% (inactive)

Compound: CCCCCCCCCCOC(=O)Cn1c(COc2cccc(C)c2)[n+](C)c2ccccc21
- cell count [1]: 401 cells
- activation [2]: 31.3% (inactive)

Compound: CC(C)(C)NC(=O)CSc1nc(N)c(NC(=O)c2ccccc2F)c(=O)[nH]1
- cell count [1]: 255 cells
- activation [2]: 0% (inactive)

Compound: COc1ccc(CN2C(=O)c3cccc4cccc(c34)C2=O)cc1
- cell count [1]: 353 cells
- activation [2]: -0.1% (inactive)

Compound: CCOC(=O)C(CSCC(=O)c1ccc(Cl)cc1Cl)NC(=O)OC(C)(C)C (stereo not drawn)
- cell count [1]: 359 cells
- activation [2]: -0.1% (inactive)

Compound: CN(C)c1ccc(/C=N/NC(=O)C2CC2c2ccccc2)cc1 (stereo not drawn)
- cell count [1]: 339 cells
- activation [2]: -0.2% (inactive)

Compound: N#Cc1ccccc1NC(=O)CC1CCCCC1
- cell count [1]: 377 cells
- activation [2]: -0.1% (inactive)
